Records with an inconclusive call do not appear. Values without a mark were called inactive. The source made the active and inactive calls. The call rests on the fitted dose curve; in most records, active means well fitted inhibition curve with a large enough effect; inconclusive means small, poorly fitted or top-dose-only effect; inactive means no such curve, though single readings can be large or run the other way. Starred links: 1 amine or outer side, 2 acyl side, 3 side chain; linkers in the order of their positions; H or OH if unused. Positions of bridges follow the written chain, without caps; N, C: chain ends. Non-standard residues stand in square brackets, D forms with d. Residues, ends and D or L forms follow the SMILES beside them. Chains are numbered I, II in the order given. Actinocin(9to1) = Cc1c2oc3c(C)ccc(C(=O)[*:1])c3nc-2c(C(=O)[*:2])c(N)c1=O; NMeV = CN[CH](C(=O)O)C(C)C; Sar = CNCC(=O)O
Experiment: qHTS Screen of the MIPE 4.0 Collection Against Ewings Sarcoma (EW8) (AID 1259255); further: nearly all actives have a fitted effect of over 35% in size;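 on viability: 100% = DMSO-treated cells and 0% = medium-only wells without cells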
Conditions: EW8 Ewing sarcoma viability, CellTiter-Glo, 48 h; series mostly up to 45.8 µM; viability: at the top concentration
Outline: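 CellTiter-Glo luminescence after 48 h compound exposure (titration) gave viability; percent activity used DMSO-treated cells as no inhibition and medium-only wells as full inhibition. Cells grown in RPMI/5% FBS, dosed 4 h post-seeding.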
Potency means the concentration at half of the fitted maximal effect.

Structure (SMILES) | viability | Potency
CCCCCCCCCCCCCCCC(=O)OC[C@@H](NC(=O)C(Cl)Cl)[C@H](O)c1ccc([N+](=O)[O-])cc1 | 123% | –
Cn1cc(C[C@@H](N)C(=O)O)c2ccccc21 | 104% [at 23.2 µM] | –
Cc1cc(-c2nnc3n2CCCCC3)c(C)n1-c1ccccc1 | 99.9% | –
O=[N+]([O-])c1cn2c(n1)OC[C@@H](OCc1ccc(OC(F)(F)F)cc1)C2 | – | 9.35 µM (active)
N[C@H]1CN(c2c(F)cc3c(=O)c(C(=O)O)cn(C4C[C@@H]4F)c3c2Cl)CC12CC2 (stereo not given in full) | 112% | –
C=CC1=C(C(=O)O)N2C(=O)[C@@H](NC(=O)C(=NO)c3csc(N)n3)[C@H]2SC1 | 119% | –
C[C@@H](Cc1cc2c(c(C(N)=O)c1)N(CCCO)CC2)NCCOc1ccccc1OCC(F)(F)F | 89.9% | –
C[C@H]1COc2c(N3CCN(C)CC3)c(F)cc3c(=O)c(C(=O)O)cn1c23 | 112% | –
C=CCNC1=C2C[C@@H](C)C[C@H](OC)[C@@H](O)[C@@H](C)C=C(C)[C@H](OC(N)=O)[C@@H](OC)C=CC=C(C)C(=O)NC(=CC1=O)C2=O | – | 10.5 µM (active)
CCNC(=O)c1cc2c(-c3cc(OCCN4CCCC4)c(Cl)cc3Cl)nc(N)nc2s1 | – | 1.18 µM (active)
COC(=O)[C@H](CCCN=C(N)N)NS(=O)(=O)c1ccc(C)cc1 | 105% | –
CCCNS(=O)(=O)Nc1ncnc(OCCOc2ncc(Br)cn2)c1-c1ccc(Br)cc1 | 115% | –
Cn1cc(C=CC(=O)c2cccc(F)c2)cc1C=CC(=O)NO | – | 16.6 µM (active)
C[C@@H]1CC[C@@]2(OC1)OC1CC3C4CC=C5CC(O)CCC5(C)C4CCC3(C)C1[C@@H]2C (stereo not given in full) | 120% | –
CCN1CCN(C(=O)N[C@H](C(=O)N[C@@H]2C(=O)N3C(C(=O)O)=C(CSc4nnnn4C)CS[C@@H]23)c2ccc(O)cc2)C(=O)C1=O | 114% [at 15.3 µM] | –
Cn1c(Nc2ccc(C(F)(F)F)cc2)nc2cc(Oc3ccnc(-c4ncc(C(F)(F)F)[nH]4)c3)ccc21 | – | 5.26 µM (active)
CC(C)(O)[C@H]1CC[C@@](C)([C@H]2[C@@H](O)C[C@@]3(C)[C@@H]4C[C@H](O[C@@H]5O[C@H](CO)[C@@H](O)[C@H](O)[C@@H]5O)[C@H]5C(C)(C)[C@@H](O[C@@H]6OC[C@@H](O)[C@H](O)[C@@H]6O)CC[C@@]56C[C@@]46CC[C@]23C)O1 | 108% | –
CC(=O)O[C@H]1C[C@@H]2CC[C@H]3[C@H]4C[C@H]([N+]5(C)CCCCC5)[C@@H](OC(C)=O)[C@@]4(C)CC[C@@H]3[C@@]2(C)C[C@H]1[N+]1(C)CCCCC1 | – | 2.64 µM (active)
O=C1c2c(O)cccc2[C@@H]([C@@H]2O[C@H](CO)[C@@H](O)[C@H](O)[C@H]2O)c2cc(CO)cc(O)c21 | 115% | –
Nc1nc(=O)n([C@H]2C[C@H](O)[C@@H](CO)O2)cc1F | – | 0.0662 µM (active)
O=C(O)CCCCC(CCSCc1ccccc1)SCc1ccccc1 (stereo not given) | 117% | –
OCCNC1CCCc2c1[nH]c1ccc(-c3ccccc3)cc21 (stereo not given) | – | 23.5 µM (active)
C=C1C(=O)O[C@H]2[C@@H]1CCC(C)=CCC[C@@]1(C)O[C@@H]21 | – | 9.35 µM (active)
CCCNC(=O)[C@H]1O[C@H]1C(=O)N[C@H](C(=O)N1CCC[C@@H]1C(=O)OC)C(C)CC (stereo not given in full) | – | 11.8 µM (active)
CC(C)(O)Cn1c(NC(=O)c2ccc(-c3cn[nH]c3)s2)nc2cc(CN3CCOCC3)ccc21 | – | 2.96 µM (active)
CC[C@H](CC[C@@H](C)[C@H]1CC[C@H]2[C@@H]3CC=C4C[C@@H](O)CC[C@]4(C)[C@@H]3CC[C@]12C)C(C)C | 121% | –
Nc1ccc(C(=O)Nc2cccc(-c3nc(N4CCOCC4)c4oc5ncccc5c4n3)c2)cn1 | – | 18.7 µM (active)
CC(=O)OCC(=O)[C@@]12N=C(C)O[C@H]1C[C@H]1[C@@H]3CCC4=CC(=O)C=C[C@]4(C)[C@@H]3[C@@H](O)C[C@@]12C | 109% | –
COC(=O)[C@@H]1[C@H]2C[C@@H]3c4[nH]c5ccccc5c4CCN3C[C@@H]2CC[C@@H]1O | 111% | –
Cc1c2oc3c(C)ccc(C(=O)NC4C(=O)NC(C(C)C)C(=O)N5CCCC5C(=O)N(C)CC(=O)N(C)C(C(C)C)C(=O)OC4C)c3nc-2c(C(=O)NC2C(=O)NC(C(C)C)C(=O)N3CCCC3C(=O)N(C)CC(=O)N(C)C(C(C)C)C(=O)OC2C)c(N)c1=O (stereo not given) (I: TVP[Sar][NMeV] / II: TVP[Sar][NMeV]; ester I:1-I:C, II:1-II:C; linker I:N-II:N via Actinocin(9to1); configuration not given here) | -0.201% | –

From PubChem BioAssay (NCATS)
